Most compounds without a hit are left out; they make up all but 1.6% or so of the library.
KCNQ2 pot: KCNQ2 (rat) channel potentiation. O88943. CHO-K1 KCNQ2, FluxOR thallium flux fluorescence; stronger effect = higher value. B-score at 10 µM. 310,000 compounds, 0.54% hits;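 active means fluorescence ratio B-score at least 3 SD of library B-scores, with initial fluorescence B-score within 3 of them, cut at about 5.3 in these data; same plate scores as AID 2156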;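 further: B-score of peak minus minimum over baseline fluorescence ratio after K+ and Tl+ stimulus; positive B-score means potentiation of KCNQ2 with more thallium influx and brighter signal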
KCNQ2 block: blocks the rat KCNQ2 potassium channel; 310,000 compounds, 1.1% hits; B-score at 10 µM; AID 2156; CHO-K1 KCNQ2, FluxOR thallium flux, 20 min; stronger effect = lower value;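 active means fluorescence ratio B-score at most minus 3 library SDs, with starting brightness B-score within 2 library SDs, cut at about -5.5 in these data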
KCNQ2 inh conf: confirmation of rat KCNQ2 potassium channel inhibitors. shares compounds with KCNQ2 block. KCNQ2-expressing cells, thallium flux, inhibition; stronger effect = lower value. activity change, negative = inhibition, % at 10 µM. 1,000 compounds, 57% hits. AID 493025
KCNQ1 spec: selectivity of KCNQ2 inhibitors against human KCNQ1. shares compounds with KCNQ2 block. KCNQ1-expressing cells, FluxOR thallium flux fluorescence; stronger effect = lower value. activity change, negative = inhibition, % at 10 µM. 1,000 compounds, 15% hits. AID 493026;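 active means activity change at least 3 SD of negative controls below their mean in both duplicate wells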;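 further: CHO cells stably transfected with KCNQ1 and depolarized by potassium stimulus; peak minus minimum fluorescence over baseline after thallium addition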
Target sequence (P51787 whole entry, looked up): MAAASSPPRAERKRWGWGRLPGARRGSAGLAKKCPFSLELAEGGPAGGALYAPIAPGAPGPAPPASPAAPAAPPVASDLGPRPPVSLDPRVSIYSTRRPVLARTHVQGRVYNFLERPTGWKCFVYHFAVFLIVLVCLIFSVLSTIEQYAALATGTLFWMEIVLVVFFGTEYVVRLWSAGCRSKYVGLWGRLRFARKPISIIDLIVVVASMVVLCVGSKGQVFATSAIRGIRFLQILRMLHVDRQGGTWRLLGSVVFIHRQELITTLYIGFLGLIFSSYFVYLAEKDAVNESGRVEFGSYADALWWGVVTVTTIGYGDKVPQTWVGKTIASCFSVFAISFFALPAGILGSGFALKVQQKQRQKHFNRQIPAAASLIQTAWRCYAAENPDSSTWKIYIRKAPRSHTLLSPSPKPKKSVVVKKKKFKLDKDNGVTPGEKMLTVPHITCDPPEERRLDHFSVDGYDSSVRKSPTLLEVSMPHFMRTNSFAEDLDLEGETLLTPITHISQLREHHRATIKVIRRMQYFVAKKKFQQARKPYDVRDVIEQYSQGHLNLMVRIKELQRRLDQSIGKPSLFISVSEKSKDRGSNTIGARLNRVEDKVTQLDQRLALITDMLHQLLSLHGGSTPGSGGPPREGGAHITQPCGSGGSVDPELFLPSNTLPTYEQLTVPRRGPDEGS
CHO parental ctr: activity in parental CHO cells lacking KCNQ2. shares compounds with KCNQ2 block. thallium flux counter-screen; stronger effect = lower value. activity change, % at 10 µM. 1,000 compounds, 14% hits. AID 493029
KCNQ2 inh confirm: rat KCNQ2 inhibition confirmed by electrophysiology; shares compounds with KCNQ2 block; KCNQ2-expressing cells, automated patch clamp current; calls only at 10 µM; 550 compounds, 49% hits; AID 588531
A number is an active result; n = inactive; x = not tested or not shown; + = active, no number. Unless noted, how the calls were made is not given here.

SMILES	KCNQ2 pot	KCNQ2 block	KCNQ2 inh conf	KCNQ1 spec	CHO parental ctr	others
OCCCn1c(C2CCCN2c2nc(-c3ccc(F)cc3)cs2)nc2cc(Cl)c(Cl)cc21 (configuration not stated)	n	n	x	x	x
Cc1nnc(SCC(=O)Nc2nccs2)n1N	x	n	x	x	x
CCn1cc(C(=O)NC(=S)Nc2cccc(O)c2)cn1	n	n	x	x	x
CC(=O)C1=C(c2ccccc2)NC(=O)NC1c1ccccc1OCC#N (configuration not stated)	x	n	x	x	x
C=CCN(C(=O)CNC(=O)c1cccs1)C(C(=O)NC(C)(C)C)c1ccccc1 (configuration not stated)	x	n	x	x	x
COc1ccccc1CNC(=O)CN1C(=O)C(C)N(c2ccc(C)cc2)C1=O (configuration not stated)	n	-7.5	n	n	n
Cc1ccc(NC(=O)c2cc(-c3ccccc3)nn2-c2ccccc2)c(Br)c1	x	n	x	x	x
COc1ccc(-n2ccnc2SCC(=O)Nc2ccc(OC)cc2OC)cc1	x	n	x	x	x
COC(=O)c1cc(OC)c(OC)cc1NC(=S)N1CCN(C/C=C/c2ccccc2)CC1	n	n	x	x	x
O=C(NCc1ccco1)c1csc(Nc2ccccc2Cl)n1	n	-8.35	n	n	n
CC1CCCN(C(=O)c2nn(C)c3c2CSc2ccccc2-3)C1 (configuration not stated)	x	n	x	x	x
O=C(CN1CCCc2ccccc21)NCCc1ccc(Cl)cc1	n	-11	-34%	n	n	KCNQ2 inh confirm=+
O=C(CCn1c(=O)oc2ccccc21)N(Cc1ccccc1)c1ccccc1	n	-11	-32%	n	n	KCNQ2 inh confirm=+
C=CCn1c(SCc2ccccc2)nc2scc(-c3ccc(C)o3)c2c1=O	n	n	x	x	x
Cc1ccccc1NC(=O)c1c(-c2ccccc2)noc1C	n	-9.54	n	n	n
COC(=O)c1ccc(CNC(=O)C(NC(=O)c2ccco2)C(C)C)cc1 (configuration not stated)	x	n	x	x	x
Cc1cccc(C(=O)NCCc2ccccc2)c1	x	n	x	x	x
CCOC(=O)C1(P(=O)(c2ccc(Cl)cc2)c2ccc(Cl)cc2)CCC1	n	-7.24	-29.0%	n	n	KCNQ2 inh confirm=+
CSc1ccc(CNC(=O)CCn2ccc3cc(S(=O)(=O)N4CCCC4)ccc32)cc1	x	n	x	x	x
O=C(CN1C(=O)NC2(CCCCCCC2)C1=O)NC1CCCc2ccccc21 (configuration not stated)	n	-7.55	-19.0%	n	n	KCNQ2 inh confirm=+
COc1ccc(NC(=O)/C(C#N)=C/c2ncc([N+](=O)[O-])n2C)c(OC)c1	x	n	x	x	x
CCOC(=O)COc1c(OC)cc(Cl)cc1C1Nc2ccccc2C(=O)N1c1cccc(C)c1 (configuration not stated)	n	-10	n	n	n
COc1ccc(/C=C/C(=O)c2ccccc2)cc1COc1ccc(F)cc1	n	-6.64	n	n	n
Cc1cc(C)c[n+](-c2[nH]c(=O)sc2/C=N/NC([S-])=Nc2ccccc2)c1	x	n	x	x	x
CNC(=S)N1CCN(c2ccc(Cl)c(Cl)c2)CC1	n	n	x	x	x
SMILES	KCNQ2 pot	KCNQ2 block	KCNQ2 inh conf	KCNQ1 spec	CHO parental ctr	others
Cc1ccc(-c2cc(C(=O)Nc3ccccc3C)c3ccccc3n2)o1	n	-10	-40%	n	n	KCNQ2 inh confirm=+
Cc1ccc(OCC(=O)N(Cc2ccccc2)c2ccccn2)cc1	n	-8.16	n	n	n
O=C(c1cc(-c2cccc(Br)c2)nc2ccccc12)N1CCCC1	x	n	x	x	x
COc1ccc(NC(=O)CC(C)n2ccnc2)cc1 (configuration not stated)	x	n	x	x	x
Cc1ccccc1OCc1nnc(SCC(=O)N2CCc3ccccc32)n1C	n	n	x	x	x
CCOc1ccc(Nc2nc(NCC3CCCO3)c3ccccc3n2)cc1 (configuration not stated)	n	-6.71	n	n	n
CC(=O)c1cccc(NC(=O)Cn2cnc(S(=O)(=O)N3CCCC3)c2)c1	x	n	x	x	x
COc1cccc(/C=C/C(=O)NCC2CCCCC2)c1	x	n	x	x	x
O=C(/C=C/c1ccccc1Cl)c1ccc(O)cc1	x	n	x	x	x
Cc1cccc(OCc2nnc(SCC(=O)N3c4ccccc4CCc4ccccc43)o2)c1	n	-7.3	n	n	n
CCc1ccc(-c2nc(CSCC(=O)N3CCN(c4ccccn4)CC3)c(C)o2)cc1	n	-10.1	-37.5%	-40.0%	-32.5%	KCNQ2 inh confirm=n
O=C(NC1CC1)C1=C[C@@H](c2csc3ccccc23)C[C@@H](OCc2ccc(CO)cc2)O1	x	n	x	x	x
COc1ccc(Nc2ccccc2NC(=O)c2ccccc2Br)cc1	n	-9.6	-22%	n	n	KCNQ2 inh confirm=+
FC(F)(F)c1ccc(Cl)c(N/N=C/c2ccc(N3CCOCC3)s2)c1	n	n	x	x	x
O=C(CSc1nnc(-c2ccncc2)o1)NC1C2CC3CC(C2)CC1C3 (configuration not stated)	n	n	x	x	x
Cc1ccc(N2CN=C3SCC(=O)N3C2)cc1C	n	n	x	x	x
COc1ccc(C)cc1NC(=O)C(Sc1nncn1C)c1ccccc1 (configuration not stated)	x	n	x	x	x
Oc1ccc2ccccc2c1CN1CCN(C/C=C/c2ccccc2)CC1	n	n	x	x	x
Cc1ccccc1CSCCNC(=O)COc1ccc(Cl)cc1	n	-8.57	n	n	n
N=c1c(S(=O)(=O)c2ccc(Br)cc2)cc2c(=O)n3ccccc3nc2n1C1CCCCC1	x	n	x	x	x
O=C(CN(c1ccc(Cl)c(Cl)c1)S(=O)(=O)c1ccccc1)N1CCc2ccccc2C1	n	-9.4	-33%	n	n	KCNQ2 inh confirm=+
O=C(Nc1cccc(C(F)(F)F)c1)c1ccc2nc(-c3ccco3)c(-c3ccco3)nc2c1	n	-8.5	-30%	n	n	KCNQ2 inh confirm=+
Cc1nn(-c2ccccc2)c(C)c1/C=N/NC(=O)CSc1nnc(SCc2ccc(Cl)cc2)s1	x	n	x	x	x
Cc1cccc(C)c1OCC(=O)Nc1cccc(-c2nnc(-c3ccccc3)o2)c1	n	-9.5	-28%	n	n	KCNQ2 inh confirm=n
Cc1ccc(-n2nc3c(c2NC(=O)/C=C\c2ccc4c(c2)OCO4)CSC3)c(C)c1	x	n	x	x	x
SMILES	KCNQ2 pot	KCNQ2 block	KCNQ2 inh conf	KCNQ1 spec	CHO parental ctr	others
CCOc1ccc(CCNC(=O)CSc2n[nH]c(N)n2)cc1OCC	n	n	x	x	x
C/C(=N\Nc1nc(N2CCCCCC2)nc(N2CCCCCC2)n1)c1ccccc1	n	-9.23	-28.0%	n	n	KCNQ2 inh confirm=+
Cc1cccc(C)c1OCc1cc(C(=O)N2CCC(C3CCCCC3)C2)no1 (configuration not stated)	x	n	x	x	x
CNC(=O)c1ccc(-c2sc3nc(N4CCOCC4)c4c(c3c2N)CCCC4)o1	n	-9.5	-22%	n	n	KCNQ2 inh confirm=n
CN(Cc1ccccc1)S(=O)(=O)c1ccccc1[N+](=O)[O-]	x	n	x	x	x
CCN(CC)CCNC(=O)c1ccc(NC(=O)Cc2ccsc2)cc1	n	n	x	x	x
CC(Oc1cccc(Cl)c1)C(=O)Nc1cc(Cl)ccc1N1CCOCC1 (configuration not stated)	x	n	x	x	x
COc1cc(Cl)c(S(=O)(=O)NCCCn2ccnc2)cc1Cl	n	n	x	x	x
CC1CCN(S(=O)(=O)N2CCC(C(=O)NCCc3ccccc3)CC2)CC1	n	n	x	x	x

Compound activity deposited in PubChem BioAssay by Johns Hopkins Ion Channel Center.
